Data on 61 compounds can be found in paper PMC4552634, “A New Set of Chemical Starting Points with Plasmodium falciparum Transmission-Blocking Potential for Antimalarial Drug Discovery” (PLoS ONE, 2015).

The whole screen tested about 13,000 compounds, of which about 3,200 (25%) showed an effect of 50% or more. This is one part of the list.

This experiment relates to P. falciparum stage V gametocytes. Further details: BacTiter-Glo ATP luminescence viability of purified stage V gametocytes in 384-well plates, per cent inhibition versus DMSO. The note with it: 48 h, 5 µM; inhibitor.
Regarding `O=C(Nc1ccc(-c2cccc(-c3nc4ccccc4[nH]3)c2)cc1)c1cnn2cccnc12` [TCMDC-136863], the “% Inhibition” value is -40.98%.
Regarding `COc1ccc(CNC(=O)Nc2cc3cc(-c4ccc(CN(C)C)cc4)ccc3n3c(C)nnc23)cc1` [TCMDC-136719], the “% Inhibition” value came out at 118%.
For `CN(C)c1cc(NC(=O)Nc2ccc(SC(F)(F)F)cc2)c2ccccc2n1` [TCMDC-123994] the value was 86%; for `COc1ccc(CCn2c(=N)c(C(=O)NCc3ccc(C)cc3)cc3c(=O)n4ccccc4nc32)cc1` [TCMDC-124475], 27.16%.
For `Nc1ncc(-c2ccc3ncccc3c2)c(N)n1` [TCMDC-133421] the value was 0.5405%; for `COc1ccc(NC(=O)[C@H](CC(C)C)Nc2cc(C)nc(NCc3ccccc3C)n2)cc1` [TCMDC-134909], -97.01%; for `CN1CCN(CCCN(Cc2csc(-c3ccc(CNCc4ccccc4)cc3)n2)C(=O)Nc2cc(Cl)cc(Cl)c2)CC1` [TCMDC-141795], 32.67%.
For `C#CCN(Cc1ccc2nc(N)[nH]c(=O)c2c1)c1ccc(C(=O)N[C@@H](CCC(=O)O)C(=O)O)cc1` [TCMDC-131823], the “% Inhibition” value was found to be -7.091%.
Next, `Cc1cc(N(C)C2CCN(C)CC2)nc(Nc2ccc(Br)cc2)n1` [TCMDC-137015]: 43.74%; `Cc1cc(NCCc2cccc(F)c2)nc(/N=C(\N)Nc2cccc(C(F)(F)F)c2)n1` [TCMDC-138508]: 57.1%.
For `CCCc1cc(Cc2cnc(N)nc2N)cc2c1OC(C)C2C` (stereo not drawn) [TCMDC-138047] the value was 3.526%.
For `CCCCCCN1CCN(Cc2cccc(NC(=O)c3cc4ccccc4o3)c2)CC1` [TCMDC-134620] the value was -12.01%; for `CC(=O)N(C)/N=C/[C@H](CCc1ccccc1)NC(=O)[C@H](CC(C)C)NC(=O)c1cccc(OCCN2CCOCC2)c1` [TCMDC-135821], 14.53%; for `COc1ccc2ncc(C#N)c(CCN3C4CCC3CC(NCc3ccc5c(n3)NC(=O)CS5)C4)c2c1` (stereo not shown) [TCMDC-135180], 37.34%.
Consider `O=C(Nc1ccccc1Cl)c1cc2ccccc2cc1O` [TCMDC-123494], for which the “% Inhibition” value is recorded as 9.579%.
For `Cc1cccc2nc(-c3ccc(-c4ccc(NC(=O)Nc5cccc(C#N)c5)cc4)s3)[nH]c12` [TCMDC-133189] the value was 17.89%.
With `Cc1nc(-c2ccccc2)nc(N2CCN(C(=O)c3ccco3)CC2)c1Cc1ccccc1F` [TCMDC-124778], the “% Inhibition” value is -3.417%.
For `CC(C)c1ccc(NC(=O)c2cccc(CN3CCCN(Cc4cccc(C#N)c4)CC3)c2)cc1` [TCMDC-135975] the value was 18.13%; for `Cc1cc(N2CCCC2)nc(Nc2ccc(NC(=O)c3ccccc3F)cc2)n1` [TCMDC-124710], -34.77%; for `O=C(n1c(-c2cc3ccccc3n2C(=O)C(F)(F)F)cc2ccccc21)C(F)(F)F` [TCMDC-131570], 0.2533%.
Take `COc1cccc(NC(=O)NC2CCN(CCCCCNC(=O)/C=C/c3ccc(Cl)c(Cl)c3)CC2)c1` [TCMDC-139388]: the “% Inhibition” value is given as 31.25%.
With `Oc1ccc(CCNc2nc(NCCOc3ccccc3-c3ccccc3)nc(N3CCNCC3)n2)cc1` [TCMDC-134131], the “% Inhibition” value amounted to -22.6%.
For `COc1ccc(CCNCCCCCCNCCc2ccc(Cl)c3ccccc23)cc1OC` [TCMDC-131270] the value was 116.7%; for `COc1ccc2nccc([C@@H](O)CN3CCC(NC(=O)/C=C/c4ccc(F)c5ccccc45)CC3)c2c1` [TCMDC-141105], -9.775%; for `Fc1cccc(Nc2nc(NCc3ccc4ccsc4c3)nc(Nc3cccc(F)c3)n2)c1` [TCMDC-135140], 55.41%.
For `O=C(CCN1C(=O)c2ccccc2C1=O)N1CCN(CC=Cc2ccccc2)CC1` [TCMDC-125744] the value was 5.299%; for `CN1CCN(c2ccnc3cc4c(cc23)N(Cc2ccccc2)CC4)CC1` [TCMDC-139341], -3.615%; for `CCOc1ccccc1C(=O)N1CCc2cc3nccc(N4CCN5CCC[C@H]5C4)c3cc21` [TCMDC-140042], 21.16%.
Take `O=C(/C=C/c1ccc(Cl)c(Cl)c1)NCCCCCN1CCC(NC(=O)Nc2ccccc2Cl)CC1` [TCMDC-135710]: the “% Inhibition” value is on record as -61.78%.
As for `Cc1cc(Nc2ccc(C)c(C)c2)n2nc(C)nc2n1` [TCMDC-124418], the “% Inhibition” value is recorded as 9.818%.
Take `CN1CCC(Oc2cc(CN3CC[C@H](NC(=O)c4ccc(Cl)c(Cl)c4)C3)ccc2I)C1` (stereo partly shown) [TCMDC-140266]: the “% Inhibition” value is listed as 15.84%.
Next, `CCc1ccccc1OCCCON1C(N)=NC(N)=NC1(C)C` [TCMDC-131305]: 3.059%; `O=C(N[C@@H](CC1CCCCC1)C(=O)NCc1cccc2ccccc12)c1ccc(O)c(-c2ccc(Cl)c(Cl)c2)c1` [TCMDC-140879]: 41.81%.
As for `COc1ccc(C(=O)O)cc1OCc1ccccc1` [TCMDC-125534], the “% Inhibition” value is 4.056%.
`Cc1nn(-c2ccccc2)nc1C(=O)N(Cc1ccc(-c2ccc(CNCCc3ccc(S(C)(=O)=O)cc3)cn2)cc1)C1CC1` [TCMDC-141523]: the “% Inhibition” value was determined as 39.99%.
Take `NC(=O)C1Cc2ccccc2CN1CC(=O)Nc1ccccc1Sc1ccccc1` (stereo not drawn) [TCMDC-124863]: the “% Inhibition” value is 48.06%.
Next, `O=C(Nc1ccc(Cl)cc1)N[C@H]1CCN(Cc2ccc(OCCCN3CCCCC3)cc2)C1` [TCMDC-141787]: 90.53%; `COCC(=O)N(Cc1ccccc1-c1cccc(CNCc2ccc3c(c2)OCO3)c1)C1CCN(Cc2ccccc2)CC1` [TCMDC-140535]: 7.259%.
For `COc1cc2nc(N(C)Cc3cc4c(Cl)cccc4s3)nc(N)c2cc1OC.Cl` [TCMDC-131890] the value was 62.52%; for `c1ccc2c(C3CCN(CCCCOc4ccc5c(c4)CCN(CC4CC4)CC5)CC3)c[nH]c2c1` [TCMDC-136244], 103.6%; for `C[C@H](Cc1ccc(OCCCCCOc2ccc(C[C@@H](C)NC[C@H](O)c3cccc(Cl)c3)cc2)cc1)NC[C@H](O)c1cccc(Cl)c1` [TCMDC-131563], 110.4%.
Next, `CNC(=O)c1ccc2[nH]cc(C3CCN(CC4CCN(C(=O)/C=C/c5ccc(Cl)c(Cl)c5)CC4)CC3)c2c1` [TCMDC-139980]: -32.3%; `O=C(Nc1ccnc(N2CCCN(Cc3cccc(O)c3)CC2)c1)c1ccc(F)cc1` [TCMDC-134961]: -9.577%; `Cn1nccc1C(=O)NCCNCc1ccc(-c2cccc(-c3nc4cc(F)ccc4[nH]3)c2)cc1.O=C(O)C(F)(F)F` [TCMDC-133016]: -24.65%.
As to `O=C(CCCCCNC(=O)c1ccc(O)c(-c2ccc(Cl)c(Cl)c2)c1)NCc1cccc2ccccc12` [TCMDC-140875], the “% Inhibition” value came to 8.372%.
For `Cc1[nH]c(C)c(-c2ccc(Nc3ccc(C(F)(F)F)cn3)cc2)c(=O)c1Br` [TCMDC-135546] the value was 74.1%; for `COc1cc(OC)cc(C(=O)Nc2cccc(-c3cn4ccc(C)cc4n3)c2)c1` [TCMDC-124622], 4%; for `O=C(Nc1nc(-c2ccccn2)cs1)c1ccc(S(=O)(=O)N2CCc3ccccc32)cc1` [TCMDC-125432], 10.03%.
Next, `CCCN(CCC)CCOc1ccc(C(O)(C#CC(O)(c2ccc(OCCN(CCC)CCC)cc2)c2cccc(Cl)c2)c2cccc(Cl)c2)cc1` (stereo not shown) [TCMDC-137200]: 105.4%; `NC(=O)c1ccsc1NC(=O)CNC(c1ccccc1)c1ccccc1` [TCMDC-125458]: 2.042%.
For `CCCCCCCCN1CCCN(C(=O)c2cccc(NC(=O)Nc3ccc4ccccc4c3)c2)CC1` [TCMDC-141690] the value was -11.26%; for `O=C(NCC1CCC1)c1cnc(Nc2cccc(Cl)c2)nc1N1CCC1` [TCMDC-135363], 5.577%; for `Cc1csc2nc(-c3ccccn3)nc(Nc3ccc4ncsc4c3)c12` [TCMDC-138923], 100.3%.
Take `NC1=NC(c2ccccc2)N(c2ccc(Cl)c(Cl)c2)C(N)=N1` (stereo not shown) [TCMDC-136305]: the “% Inhibition” value was determined as 1.025%.
For `CCCCCCC(C)c1cc(O)c2c(c1)OC(=O)CC2(CC)c1ccccn1` (stereo not drawn) [TCMDC-131681] the value was -3.085%; for `Cc1[nH]c2ccccc2c1C1=CCN(CC2CC2C(=O)c2ccccc2)CC1` (stereo not shown) [TCMDC-136870], 56.06%.
As to `Cc1cc(N[C@@H](Cc2ccccc2)C(=O)NCc2cccs2)nc(NCCc2ccccc2)n1` [TCMDC-134775], the “% Inhibition” value is listed as 70.11%.
For `NC(N)=NN=Cc1ccccc1OCc1ccccc1Cl` [TCMDC-124250] the value was 59.45%; for `Cc1ccc2nc(C)cc(NN=Cc3cccc(F)c3)c2c1` [TCMDC-142066], 30.79%.
`COc1cc(C(C)C)nc2ccc(NC(=O)c3ccc(C(=O)Nc4ccc5nc(C(C)C)cc(OC)c5c4)cc3)cc12` [TCMDC-140150]: the “% Inhibition” value is on record as 33.52%.
As to `CC(C)(C)c1ccc(NC(=O)c2ccc(CN3CCCN(Cc4cccc(C#N)c4)CC3)cc2)cc1` [TCMDC-136430], the “% Inhibition” value is recorded as 8.252%.

A word on the % Inhibition: it is the change of the read-out against control, counted positive when it falls.
